Laboratory results from PubChem BioAssay.
Calls of active or inactive are those of the source. Unless noted, how the calls were made is not given here.

Key:
[1] = test system: XIP peptide (Xip251-270) binding; assay: XIP fragment 251-270 binding compounds – biochemical, small-molecule microarray, fluorescence 635/667 nm, 0.1 µg/mL protein, primary screen (AID 1182); conditions: fluorescent protein binding, 635 nm, higher = more signal, called active from +8 up or from −8 down
[2] = test system: XIP peptide (Xip251-270); assay: compounds binding XIP fragment 251-270 – biochemical, small-molecule microarray, fluorescence 635/667 nm, 0.5 µg/mL protein, primary screen (AID 1183); conditions: fluorescence 635 nm, higher = more signal
[3] = blood-stage malaria parasite viability loss – strain 3D7, DAPI fluorescence, 100 nL, primary screen (AID 1184);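 further: parasites grown inside human red blood cells in medium with human serum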; conditions: P. falciparum 3D7 growth, 3 d, higher = more signal
[4] = target: Homeobox protein Hox-A13 (Mus musculus) (UniProt Q62424); assay: disruptors of Hoxa13 oligonucleotide interaction – biochemical, fluorescence polarization, labeled oligonucleotide, primary screen (AID 1185); conditions: Hoxa13:DNA binding, 15 min, higher = more signal, called active from +8 up or from −8 down
[5] = blockers of DNA damage checkpoint Chk1 activation – imaging, HeLa, hydroxyurea, phospho-Chk1 antibody, percent positive cells, primary screen (AID 1186); conditions: hydroxyurea-induced phospho-Chk1 immunofluorescence imaging, higher = more signal
[6] = blockers of DNA damage checkpoint Chk1 activation – imaging, HeLa, hydroxyurea, phospho-Chk1 nuclear intensity, primary screen (AID 1187); conditions: hydroxyurea-induced phospho-Chk1 immunofluorescence imaging, higher = more signal

Chain of Homeobox protein Hox-A13 (Mus musculus) (Q62424 whole entry, looked up): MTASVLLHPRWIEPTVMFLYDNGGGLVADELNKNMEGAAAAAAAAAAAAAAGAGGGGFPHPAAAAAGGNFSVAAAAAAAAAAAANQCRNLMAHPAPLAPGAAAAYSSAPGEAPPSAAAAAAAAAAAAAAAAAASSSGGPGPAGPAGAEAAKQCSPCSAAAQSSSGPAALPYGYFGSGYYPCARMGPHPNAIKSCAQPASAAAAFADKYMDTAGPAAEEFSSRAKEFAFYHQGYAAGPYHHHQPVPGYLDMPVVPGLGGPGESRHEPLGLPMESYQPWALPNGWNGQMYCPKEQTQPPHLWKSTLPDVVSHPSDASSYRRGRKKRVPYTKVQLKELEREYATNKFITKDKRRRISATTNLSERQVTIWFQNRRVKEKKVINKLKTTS

Row | Compound | composite z-score [1] | composite z-score [2] | z-score [3] | z-score [4] | z-score [5] | z-score [6]
1 | O=C1O[C@H](c2ccccc2)[C@H](c2ccccc2)N2[C@H]1[C@@H](C(=O)O)[C@]1(C(=O)Nc3ccccc31)[C@H]2c1ccc(O)cc1 | 0.624 (inactive) | 0.212 | -0.0758 | -5.84 (inactive) | 0.0422 (inactive) | -0.426 (inactive)
2 | C[C@@H]1ON(c2ccc(C(=O)OC(C)(C)C)cc2)[C@H](c2ccc(Br)cc2)[C@H]1C(=O)N1C(=O)OC[C@H]1Cc1ccccc1 | 0.36 (inactive) | 0.321 | -0.238 | -0.654 (inactive) | -0.55 (inactive) | -0.237 (inactive)
3 | CCOC(=O)C1=CC[C@@H](c2ccccc2)N(S(=O)(=O)c2ccc(C)cc2)C1 | -0.4 (inactive) | -0.654 | -0.557 | -2.76 (inactive) | 0.107 (inactive) | -0.749 (inactive)
4 | COc1ccc(C#Cc2ccc3c(c2)[C@]2(C(=O)N3)[C@H](C(=O)N3CCc4cc(OC)c(OC)cc4C3)[C@H]3C(=O)O[C@H](c4ccccc4)[C@H](c4ccccc4)N3[C@@H]2c2ccc(O)cc2)cc1 | 0.786 (inactive) | 0.578 | -1.48 | -1.05 (inactive) | -0.24 (inactive) | -0.218 (inactive)
5 | O=C1NC(=O)C2C1C=CC(C(O)c1c(F)cccc1Cl)N2Nc1ccccn1 (stereo not given) | 0.49 (inactive) | 0.833 | -0.362 | -2.19 (inactive) | 0.578 (inactive) | 0.135 (inactive)
6 | O=C(CCCCCCC(=O)Nc1ccccc1)N/N=C/c1ccccc1 | -0.531 (inactive) | -0.57 | 1.01 | 0.458 (inactive) | -0.156 (inactive) | -0.425 (inactive)
7 | NC(=O)NCC#Cc1ccc2c(c1)[C@]1(C(=O)N2)[C@H](C(=O)Nc2nc3ccccc3s2)[C@H]2C(=O)O[C@H](c3ccccc3)[C@H](c3ccccc3)N2[C@@H]1c1ccc(O)cc1 | 0.207 (inactive) | 0.6 | -0.905 | 0.916 (inactive) | 0.118 (inactive) | 0.194 (inactive)
8 | CC(C)N1C(=O)[C@@]2(c3ccc([N+](=O)[O-])cc3)CC(=O)N(C3CCCCC3)[C@@H]2c2ccc(CO)cc21 | 0.888 (inactive) | 0.287 | 0.501 | 0.0267 (inactive) | -0.135 (inactive) | -0.141 (inactive)
9 | COC(=O)C(CC#Cc1ccc2c(c1)[C@]1(C(=O)N2)[C@H](C(=O)O)[C@H]2C(=O)O[C@H](c3ccccc3)[C@H](c3ccccc3)N2[C@@H]1c1ccccc1OCCO)C(=O)OC | 0.341 (inactive) | 0.853 | -2.06 | -6.38 (inactive) | -0.244 (inactive) | -0.674 (inactive)
10 | C#CCNC(=O)[C@H](Cc1ccccc1)NC(=O)[C@@H](N=[N+]=[N-])C(C)C | 0.056 (inactive) | 0.262 | -0.765 | -0.747 (inactive) | 0.744 (inactive) | 0.815 (inactive)
11 | CC(C)C(=C=CC[C@H](O)c1ccc(OCCO)cc1)C[C@H](O)c1cc(Cl)cc(Cl)c1O | 0.263 (inactive) | 0.746 | -2.74 | -1.35 (inactive) | -0.289 (inactive) | 0.18 (inactive)
12 | COCCOC(=O)N1C(=O)[C@@]2(c3cc(C#CC4(O)CCCCCC4)ccc31)[C@H](C(N)=O)[C@H]1C(=O)O[C@H](c3ccccc3)[C@H](c3ccccc3)N1[C@@H]2c1ccccc1OCCO | -0.0203 (inactive) | 0.792 | -2.19 | -1.56 (inactive) | 0.276 (inactive) | 0.217 (inactive)
13 | COC(=O)[C@@]1(Cc2ccccc2)[C@H]2c3cc(C(=O)N4CCCC4)[nH]c3C[C@H]2CN1C(=O)c1ccccc1 | 0.282 (inactive) | 0.659 | -0.0756 | -1.8 (inactive) | 1.1 (inactive) | 1.21 (inactive)
14 | C=C(CCCC)C(=O)CC[C@@H](OC(=O)c1ccccc1-c1ccccc1C(=O)O)c1cccc(OCCO)c1 | 1.03 (inactive) | 0.204 | -2.46 | -5.72 (inactive) | 0.456 (inactive) | 0.408 (inactive)
15 | C=CCN1C(=O)[C@@]2(CCC(=O)OC(C)(C)C)N=C(c3ccc(OCCCO)cc3)O[C@H]2c2ccccc21 | 0.841 (inactive) | 0.473 | -1.95 | -0.861 (inactive) | -0.239 (inactive) | -0.351 (inactive)
16 | C=C(C(=O)CC[C@H](OC(C)=O)c1cccc(OCCO)c1)C(C)C | -0.252 (inactive) | 0.565 | -1.96 | -4.74 (inactive) | 0.885 (inactive) | 0.41 (inactive)
17 | O=C1O[C@@H](c2ccccc2)[C@@H](c2ccccc2)N2[C@@H](c3ccccc3OCCO)[C@]3(C(=O)Nc4ccccc43)[C@@H](C(=O)NC[C@H](O)c3ccccc3)[C@H]12 | 1.42 (inactive) | -0.303 | -0.692 | -5.34 (inactive) | -0.152 (inactive) | -0.169 (inactive)
18 | O=C1OCC=C[C@H]2OC34C=CCN(c5ccc(Cl)cc5)C(=O)[C@H]3N(CCCCCO)C(=O)[C@@H]4[C@@H]12 (stereo not given in full) | -0.0492 (inactive) | -0.192 | -0.826 | -3.66 (inactive) | -0.11 (inactive) | -0.281 (inactive)
19 | O=C(O)[C@]1(Cc2ccccc2)N=C(c2ccc(OCCCO)cc2)O[C@@H]1c1ccccc1 | -0.243 (inactive) | 0.48 | 1.24 | -4.93 (inactive) | 0.282 (inactive) | 0.37 (inactive)
20 | [N-]=[N+]=NCc1ccccc1C[C@]1(C(=O)NCC(O)CO)N=C(c2ccc(OCCCO)cc2)O[C@H]1c1ccccc1CN=[N+]=[N-] (stereo not given in full) | 0.311 (inactive) | 0.75 | -2.78 | -0.829 (inactive) | 0.458 (inactive) | 0.414 (inactive)
21 | C=C[C@H](COC(C)=O)NS(=O)(=O)c1ccc(Br)cc1 | -0.111 (inactive) | 0.238 | 0.463 | -0.189 (inactive) | -0.655 (inactive) | -0.782 (inactive)
22 | C=CC[C@]12N=C(c3ccc(OCCCO)cc3)O[C@H]1c1ccccc1N(C)C2=O | 2.91 (inactive) | 0.842 | -2.33 | -4.31 (inactive) | -0.0503 (inactive) | -0.394 (inactive)
23 | C=C[C@@H](C)[C@H](OC(=O)Nc1ccc(SC)cc1)c1ccc(OCCO)cc1 | 0.263 (inactive) | -0.0795 | -0.005 | -4.89 (inactive) | -0.405 (inactive) | 0.433 (inactive)
24 | COc1cc2c(cc1O)C(C)N(Cc1cc3c(cc1Br)OCO3)CC2 (stereo not given) | 1.5 (inactive) | 0.291 | -2.03 | -1.58 (inactive) | -0.765 (inactive) | -1.06 (inactive)
25 | COc1ccccc1CN1C(=O)c2ccccc2[C@@H](C(=O)NC(C)C)[C@@H]1c1ccc(CO)cc1 | 0.0282 (inactive) | 0.905 | -0.425 | -1.9 (inactive) | 0.19 (inactive) | 0.686 (inactive)
